Bioassay records as filed in PubChem BioAssay.
Sampled rows, rich in hits. Any-hit rate of the full collection: about 6.1%.
D1 ag: agonists of human D1 dopamine receptor; activation, % at 2 µM; 360,000 compounds, 1% hits; HEK293 T-REx D1 cells, calcium flux, agonist mode; AID 504660; P21728; in the data active = activation above about 30%; note: 0% is about no effect
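Tetracycline-induced HEK293 TREx D1 cells, force-coupled to calcium signalling, were dye-loaded with a no-wash calcium kit. Compound was pin-added after a 10 s baseline. Fluorescence was read kinetically at 1 cycle/s for 180 s, with calcium rises flagged as agonism.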
D1 antag: antagonists of human D1 dopamine receptor; P21728; HEK293 TREx D1 cells, calcium flux, dopamine EC80; stronger effect = lower value; activity change, negative = inhibition, % at 10 µM; 360,000 compounds, 3.2% hits; in the data active = activity change below about -30%; note: % is set by controls: 0 for no effect and ±100 for the full control effect
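After overnight tetracycline induction at 30 C, force-coupled D1 HEK293 cells took up a no-wash calcium dye at room temperature. Compounds were added and monitored 180 s, and the response to EC80 dopamine was then recorded.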
D1 PAM: potentiators of human D1 dopamine receptor; 360,000 compounds, 0.036% hits; P21728; HEK293 TREx D1 cells, calcium flux, dopamine EC20 potentiation; potentiation, % at 10 µM; in the data active = potentiation above about 30%; note: 0% is about no effect
D3 ag: agonists of human D3 dopamine receptor; P35462; D3R DiscoveRx beta-arrestin cells, luminescence, 90 min; max activation, %; 410,000 compounds, 0.58% hits; in the data active = max activation above about 30%; note: 0% is about no effect
Target sequence (P35462 whole entry, looked up): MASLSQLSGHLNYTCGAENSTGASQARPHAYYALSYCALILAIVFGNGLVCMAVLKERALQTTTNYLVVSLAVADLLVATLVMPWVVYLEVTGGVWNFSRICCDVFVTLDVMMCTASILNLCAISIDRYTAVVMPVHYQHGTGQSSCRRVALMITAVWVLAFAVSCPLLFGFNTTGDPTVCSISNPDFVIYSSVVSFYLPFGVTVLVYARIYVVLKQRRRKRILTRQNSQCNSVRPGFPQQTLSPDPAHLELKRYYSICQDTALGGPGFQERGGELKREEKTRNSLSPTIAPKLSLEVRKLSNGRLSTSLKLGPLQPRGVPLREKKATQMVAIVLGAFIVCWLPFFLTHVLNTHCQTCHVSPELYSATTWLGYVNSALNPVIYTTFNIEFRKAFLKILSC
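Agonist-mode cell screen: cells plated at 1500/well and incubated overnight at 37 °C, then exposed to library compounds for 90 min at 37 °C. Detection reagent was added for 30–60 min at room temperature, and luminescence was read.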
DRD3 antagonist: blocks the human D3 dopamine receptor; P35462; D3R cells, DiscoveRx beta-arrestin luminescence, antagonist mode; stronger effect = lower value; max response, negative = inhibition, %; 360,000 compounds, 2.5% hits; AID 652054; in the data active = max response below about -50%; note: % is set by controls: 0 for no effect and ±100 for the full control effect
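Cells expressing the human receptor were seeded at 1500 cells/well, incubated overnight at 37 degrees C in 5% CO2, then exposed to library compounds with dopamine controls for 90 minutes at 37 degrees C before luminescent detection.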
Starred values were filed as active, the others as inactive; ? = inconclusive; nt = not tested or not shown; ! = a repeat was not active.

SMILES	D1 ag	D1 antag	D1 PAM	D3 ag	DRD3 antagonist
Clc1cccc(C(c2ccc3nc[nH]c3c2)n2ccnc2)c1 (centres undefined)	nt	nt	nt	2	nt
CC(C)c1ccc2occ(CC(=O)Nc3ccccc3Cl)c2c1	8	-1	3	0	nt
CCc1ccccc1NC(=O)c1cc2nc(-c3ccc(Br)cc3)cc(C(F)(F)F)n2n1	-1	24	1	-15	nt
Cc1ccc(-n2cc(CN3CCC(CO)(Cc4cccc(C(F)(F)F)c4)CC3)cn2)cc1	16	15	-2	-10	-61*
CCCCCOc1ccc(CSC(=N)N)cc1[N+](=O)[O-]	56*	35	-1	1	9
Cc1ccc(S(=O)(=O)N2CCN(C3CC4CCC3C4)CC2)cc1 (centres undefined)	2	-9	-4	-23	-61*
COc1ccc(C(=O)CC(=O)C(=O)Nc2ccccc2Cl)cc1	3	-13	-10	18	16
Cc1ccc(CNC(=O)CS(=O)Cc2nc(-c3ccccc3Cl)oc2C)cc1 (centres undefined)	4	-42*	1	-1	-9
COC(=O)[C@@]1(Cc2ccc(F)cc2)[C@H]2c3cc(C(=O)N(C)C)n(Cc4nc5ccccc5[nH]4)c3C[C@H]2CN1C(=O)c1ccccc1	10	-6	1	-66	-68*
CC(C)Oc1ccc(CNC(=O)c2ccc(Cn3c(=O)c4cccn4c4cccnc43)cc2)cc1	7	-7	-6	4	nt
COc1ccc(NC(=O)N(C)C[C@H]2Oc3c(NC(=O)Nc4ccccc4)cccc3C(=O)N([C@H](C)CO)C[C@@H]2C)cc1	nt	nt	nt	12	6
O=C(COC(=O)c1cc(F)c(F)cc1Cl)NC1CCCCCC1	nt	nt	nt	-4	?
Cc1ccc2c(c1)N(S(=O)(=O)c1ccc(F)cc1)C(C(C)(C)C)CO2 (centres undefined)	6	-40*	8	-8	?
Cc1ccc(NC(=O)Cn2cc3c(n2)CCCCC3)cc1	40*	6	2	-16	nt
O=[N+]([O-])c1ccc(O)c(/C=N\N=C2c3ccccc3-c3ccccc32)c1	25	-27	-5	-19	-78*
c1ccc(CCn2c(SCc3ccccc3)nnc2-c2ccncc2)cc1	35*	-5	-3	-4	5
Cc1ccc(-n2c(CCC(=O)O)ccc2-c2cccs2)cc1Cl	16	-57*	-1	-1	nt
Cc1ccc(CNC(=O)CN2C(=O)C3(SCC(=O)N3c3ccc(F)c(F)c3)c3ccccc32)cc1 (centres undefined)	-1	-1	3	6	nt
O=C(CCn1c(=O)c2cccn2c2cccnc21)Nc1ccccc1Br	0	-3	-3	6	nt
Cc1nc2ccc(NC(=O)COc3ccccc3)cc2s1	1	-9	3	-5	10
Cc1ccc(NC(=S)N/N=C2/CCCCc3ccccc32)cc1	1	-6	-1	-12	-52*
Cc1cc(C)c2c(c1)-c1c(ssc1=S)C(C)(C)N2C(=O)CSc1nncn1C	39*	14	4	-3	-22
COc1ccc(N(CC(=O)NC(C)(C)C)C(=O)CCC(=O)Nc2nccs2)c(OC)c1	-1	-31*	-6	-2	1
Fc1ccccc1COc1ccc(Br)cc1CNCc1ccncc1	9	-28	-28	-12	-68*
CN(C)CCOc1ccccc1Cc1ccccc1 (tested in a mixture with another compound)	nt	nt	nt	-19	nt
SMILES	D1 ag	D1 antag	D1 PAM	D3 ag	DRD3 antagonist
Cc1cc(C)c2cc3c(N)c(C(=O)N4CCc5ccccc5C4)sc3nc2c1	2	9	-5	3	-11
COc1ccc(-c2[nH]n(-c3ccc([N+](=O)[O-])cc3)c(=O)c2C=NCc2ccncc2)cc1	6	-31*	-8	-19	-24
C/C1=C2N=C(/C=C3N=C(/C(C)=C4\[N-]C(C(CC(N)=O)C4(C)CCC(=O)NCC(C)OP(=O)([O-])OC4C(CO)OC(n5cnc6cc(C)c(C)cc65)C4O)C4(C)N=C1C(CCC(N)=O)C4(C)CC(N)=O)C(CCC(N)=O)C\3(C)C)C(CCC(N)=O)C/2(C)CC(N)=O.[CH3-].[Co+3] (centres undefined)	nt	nt	nt	-6	nt
Cc1nnc2n(Cc3ccccc3)c(=O)c3c4c(sc3n12)COC(C(C)C)C4 (centres undefined)	1	7	1	1	4
CCN(CC)c1ccc(/C=C2\C(=N)N3N=C(CC(=O)N4CCOCC4)SC3=NC2=O)cc1	115*	12	0	-8	-16
Cc1cc(N2CCC(C)CC2)nc2ccc(NC(=O)Cc3c(F)cccc3Cl)cc12	1	0	0	-6	nt
CCOC(=O)c1ccc(N2C(=O)c3n[nH]c(-c4ccco4)c3C2c2ccc(OCC)cc2)cc1 (centres undefined)	4	37	10	8	nt
O=C(Cc1ccccc1)Nc1ccc(N2CCCC2)cc1	0	12	-3	8	19
N#Cc1nc(Nc2cccc(C(F)(F)F)c2)nc(NC2CCCC2)n1	7	-11	-3	nt	nt
CCc1ccc(C(=O)NNc2ccc(F)cc2F)cc1	0	-51*	-7	10	-7
O=C1NC[C@H](c2ccccc2)N(CCCCC2CCCCC2)C1=O	nt	nt	nt	-5	-58*
O=C(COC(=O)c1ccc(O)cc1O)Nc1ccc2ccccc2c1	5	-37*	-3	1	-2
COc1ccc(CNC(=O)CC(c2ccc(OC)cc2)N2Cc3ccccc3C2=O)cc1 (centres undefined)	1	4	0	-16	nt
CN1CCN(C2=Cc3ccc(Cl)cc3Sc3ccc(F)cc32)CC1	9	-91*	-28	-16	-19
CCc1nnc(N/N=C/c2cc(Br)c(O)cc2O)n1N	1	-5	-8	-2	6
CC(=O)Nc1ccc(-n2cnnn2)cc1	2	9	0	2	-8
Cc1cc(C(F)F)n2nc(C(=O)Nc3ccccc3F)nc2n1	1	-9	-3	2	2
COc1cccc(CNc2sc3c(c2C(=O)Nc2ccc(OC)cc2OC)CCC3)c1	1	4	3	6	nt
C[C@H](CO)N1C[C@H](C)[C@@H](CN(C)CC2CC2)Oc2c(NC(=O)C3CC3)cccc2C1=O	nt	nt	nt	33*	-15
CCCCCCCCSC1=CC(=O)C(OC)=C(OC)C1=O	nt	nt	nt	-13	-106*
Cn1c(=O)oc2cc(S(=O)(=O)NCCN3CCCCCC3)ccc21	1	-9	-1	0	2
COc1ccc(OCCn2cc(C(=O)c3ccco3)c3ccccc32)cc1	14	-13	-2	-2	nt
O=P(CCc1ccccc1)(c1ccccc1)c1ccccc1	nt	nt	nt	-6	-12
COc1cc(-c2noc(C)c2C#Cc2ccsc2)cc(OC)c1OC	7	23	6	-34	0
